Experimental findings from PubChem BioAssay AID1851 (National Center for Advancing Translational Sciences (NCATS), 2009) are described below.

Among all 16,000 compounds or so, about 2,600 (16%) were called active. About 20% were inconclusive and are not listed. The call rests on the fitted dose curve; in most records, active means well fitted curve in the direction sought with a large enough effect; inconclusive means small, poorly fitted or top-dose-only effect, or effect the other way; inactive means no such curve, though single readings can be large or run the other way. These entries were drawn from the full list. Some structures have more than one record in an assay (separate samples or runs), and their calls can disagree.
On the % scale 0 is the no-effect control and ±100 the full control effect.

Sequence of Cytochrome P450 2D6 (Homo sapiens) (P10635 whole entry, looked up): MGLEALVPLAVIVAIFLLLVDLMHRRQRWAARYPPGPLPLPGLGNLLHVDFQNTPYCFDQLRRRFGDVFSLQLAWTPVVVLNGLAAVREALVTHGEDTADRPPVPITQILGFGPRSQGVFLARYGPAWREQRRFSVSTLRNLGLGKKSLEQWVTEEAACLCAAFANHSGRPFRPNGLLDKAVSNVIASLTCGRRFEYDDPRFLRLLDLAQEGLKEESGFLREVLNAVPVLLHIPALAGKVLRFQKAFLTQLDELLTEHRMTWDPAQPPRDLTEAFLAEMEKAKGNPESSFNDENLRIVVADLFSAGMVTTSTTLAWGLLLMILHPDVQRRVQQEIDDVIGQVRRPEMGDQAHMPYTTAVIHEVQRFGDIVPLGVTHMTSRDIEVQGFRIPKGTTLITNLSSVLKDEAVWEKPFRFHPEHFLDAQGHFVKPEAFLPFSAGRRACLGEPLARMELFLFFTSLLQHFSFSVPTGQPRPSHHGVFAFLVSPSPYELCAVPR

This test has as its target Cytochrome P450 2D6 (Homo sapiens) (UniProt P10635). The test can be described thus: Cytochrome panel assay with activity outcomes. As to conditions: recombinant CYP, pro-luciferin dealkylation, luminescence, p450-cyp2d6; series mostly up to 57.1 µM; activity, negative = inhibition: at the top concentration.
Take `CCCn1c(/C=C/c2ccccc2)nc2ccccc21`: the AC50 is 8.91 µM (active).
Take `Cc1ccc(-c2csc(N/N=C/c3ccco3)n2)cc1`: the “activity, negative = inhibition” value was -14.3% (inactive).
Turning to `COc1ccccc1CNc1cc(-c2cccc(NS(C)(=O)=O)c2)ncn1`, the “activity, negative = inhibition” value is -17.4% (inactive).
On the same count and under the same terms, with `COC(=O)CCC(=O)NNC(=O)c1ccc(Br)cc1` the figure was -11.4% (inactive).
With `CNc1c2c(nn1C)CCCC2`, the “activity, negative = inhibition” value was -19.9% (inactive).
As to `COC(Cc1nnc(SC)n1-c1ccc(Cl)cc1)OC`, the AC50 entry is “inactive”.
Regarding `O=C(c1ccco1)N1CCC2(CCCN(Cc3ccncc3)C2)CC1`, the AC50 is 3.16 µM (active).
`COCCNc1nc(-c2cccc(OC)c2)nc2ccccc12`: the half-maximal activity concentration (AC50) is 20 µM (active).
On the same count and under the same terms, the figure for `COc1ccc(O[C@H]2C=C[C@@H](c3ccccc3)O[C@H]2COC(=O)CC/C(C)=N/O[C@@H]2O[C@H](COC(C)=O)[C@H](OC(C)=O)[C@H](OC(C)=O)[C@H]2OC(C)=O)cc1` is 3.16 µM (active).
As to `Nc1ccc(CCNc2ncnc3c2ncn3[C@@H]2O[C@@H](CO)[C@H](O)[C@@H]2O)cc1`, the “activity, negative = inhibition” value is -4.1% (inactive).
The same measure, in the same setting: the figure for `O=C(O)[C@@H]1CCCN1` is -2.04% [at 11.4 µM] (inactive); for `COCCNC(=O)c1onc(CSc2cccc(Cl)c2)c1C(=O)O` it is 17.7% (inactive).
Consider `Cc1ccc(C)n1NC(=O)c1ccccc1`, for which the “activity, negative = inhibition” value is -10.9% (inactive).
With `C#CCCCC(=O)Nc1ccccc1`, the AC50 was 12.6 µM (active).
For the molecule `C[C@@H](N1CCOCC1)[C@@](O)(c1ccccc1)c1ccccn1`, the activity, negative = inhibition is -15% [at 11.4 µM] (inactive).
`CCc1ccccc1NC(=O)CSc1nc(-c2ccccc2)nn1C(=O)c1cccc([N+](=O)[O-])c1`: the AC50 was 10 µM (active).
For `COc1ccc(S(=O)(=O)N2CCCN(CC(=O)Nc3ccc(OC)c(Cl)c3)CC2)cc1`, the AC50 is 11.2 µM (active).
`COc1cccc(-c2nc(CS(=O)(=O)CC(=O)NCCCOC(C)C)c(C)o2)c1`: the “activity, negative = inhibition” value was -7.29% (inactive).
Same read-out and setting: with `CCC(=O)O[C@H](CC(=O)O)C[N+](C)(C)C` the figure was 8.38% (inactive); with `FC(F)(F)c1nnc(-c2ccccc2)nc1Sc1ccccc1`, -29.5% (inactive).
Regarding `CN1CCN(/C=N/C2=C(C#N)C(c3ccccc3)C3=C(CC(C)(C)CC3=O)O2)CC1` (stereo not given), the “activity, negative = inhibition” value is 5.01% (inactive).
The same measure, in the same setting: with `Cc1ccc(-n2ccnc2SCC(=O)N(CC(C)C)C2CCS(=O)(=O)C2)c(C)c1` (stereo not given) the figure was -6.08% (inactive).
For `Cc1ccc(C(N)=Nc2ccccc2)cc1`, the AC50 is 3.16 µM (active).
As to `O=C(N/N=C\c1ccc(-c2ccccc2[N+](=O)[O-])o1)C1COc2cc3ccccc3cc2O1` (stereo not given), the “activity, negative = inhibition” value was 4.5% (inactive).
Take `CC(=O)OC[C@@H]1O[C@H](CCO/N=C(\C)CCN2CCCc3nc(C)c(C)cc32)C=C[C@@H]1OC(C)=O`: the activity, negative = inhibition was -15.6% [at 11.4 µM] (inactive).
Same read-out and setting: with `CNC(=O)COC(=O)c1cc2c(C)nn(-c3ccc(F)cc3)c2s1` the figure was -18.4% (inactive); with `Cc1ccc(C(=O)N/N=C/c2nc3ccccc3n2C)cc1`, -3% (inactive).
As to `C=CC[N+]1(CC#CCOC(c2ccccc2)c2ccccc2)CCOCC1`, the AC50 was 7.08 µM (active).
Consider `N[C@H](CCC(=O)NCS(=O)(=O)O)C(=O)O`, for which the “activity, negative = inhibition” value is 4.98% (inactive).
Turning to `CCOC(=O)c1c(-c2ccccc2)nc2ccccn12`, the “activity, negative = inhibition” value is -9.25% (inactive).
As to `COc1cccc2cc(C(=O)CC3(O)C(=O)N(Cc4ccccc4)c4ccccc43)c(=O)oc12` (stereo not given), the “activity, negative = inhibition” value was -12.8% (inactive).
As for `CSc1nc2ccccc2cc1/C=C(\C#N)c1ccccc1`, the “activity, negative = inhibition” value was -21.5% (inactive).
On the same count and under the same terms, with `Cc1ccccc1OCC(O)Cn1c(NCc2ccccc2)nc2c1c(=O)[nH]c(=O)n2C` (stereo not given) the figure was -3.75% (inactive).
Take `O=C(/C=C\c1ccc(O)c(O)c1)O[C@@H](Cc1ccc(O)c(O)c1)C(=O)O`: the “activity, negative = inhibition” value was 7.2% (inactive).
On to `CCN1CNC(=S)N(c2cc(C)ccc2C)C1`, for which the “activity, negative = inhibition” value was -12.5% (inactive).
The same measure, in the same setting: the figure for `CCOC(=O)CSc1n[nH]c(NC(=O)c2cccc(C(F)(F)F)c2)n1` is 0.499% (inactive); for `CC1=CC(=O)C=CC1(C)C(Cl)(Cl)Cl` (stereo not given) it is -29% (inactive); for `CCNc1ncc2nc(-c3ccc(OC)cc3)c(=O)n(Cc3ccc(F)cc3)c2n1` it is 6.64% (inactive).
The same measure, in the same setting: the figure for `O=C(/C=C/c1cccc([N+](=O)[O-])c1)NCCN1CCOCC1` is -0.0015% (inactive); for `CCCCC1(C)OC(=O)C(=Cc2ccc(N(C)C)cc2)C(=O)O1` (stereo not given) it is 0.664% (inactive); for `Cc1cc(NC(=O)CSc2nnc(-c3ccccc3)n2Cc2ccco2)no1` it is -9.41% (inactive).
Same read-out and setting: the figure for `C=CCSc1nc(Oc2ccccc2)c2sccc2n1` is -26.5% (inactive).
`Cc1cc(C=C(C#N)C#N)c(C)n1-c1ccccc1`: the “activity, negative = inhibition” value is -1.52% (inactive).
Take `CC(C)CN1CCC2(CC1)CCN(C(=O)c1ccncc1)CC2`: the AC50 was 3.98 µM (active).
For the molecule `CS(=O)(=O)Nc1cccc(-c2nc(NCc3ccccc3)c3ccccc3n2)c1`, the AC50 is 20 µM (active).
Turning to `CCOc1cccc(/C(O)=C2/C(=O)C(=O)N(Cc3cccnc3)C2c2ccco2)c1` (stereo not given), the “activity, negative = inhibition” value was 7.28% (inactive).
As for `COc1cccc(OC)c1OCCNC[C@@H]1COc2ccccc2O1`, the AC50 is 251 nM (active) and inactive.
Take `C[C@H](O/N=C1/[C@H]2O[C@@H]2[C@@H](O)[C@H]2[C@H]1CCn1c(=O)n(-c3ccccc3)c(=O)n12)c1cn([C@H]2COC[C@H]2O)nn1`: the “activity, negative = inhibition” value is -1.7% [at 11.4 µM] (inactive).
The same measure, in the same setting: the figure for `CC1(C)CC(=O)C(C(c2cccc(O)c2O)C2C(=O)CC(C)(C)CC2=O)C(=O)C1` is -12.6% [at 11.4 µM] (inactive).
On to `CS(=O)(=O)Nc1cccc(-c2nc(Nc3ccccc3)c3ccccc3n2)c1`, for which the half-maximal activity concentration (AC50) is 10 µM (active).
